DAX1 inh-1 = inhibitors of human orphan nuclear receptor DAX1 (NR0B1). P51843. HEK293 Gal4-DAX1 luciferase reporter, luminescence. inhibition, % at 6.75 µM. 0.99% of 340,000 active. AID 504766;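 active = inhibition above the mean over all tested compounds plus 3 SD, cut at about 4.2% in these data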;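 also: inhibition shows as a rise in luminescence from relieved DAX1 repression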
Target sequence (P51843 207-470 limits assumed): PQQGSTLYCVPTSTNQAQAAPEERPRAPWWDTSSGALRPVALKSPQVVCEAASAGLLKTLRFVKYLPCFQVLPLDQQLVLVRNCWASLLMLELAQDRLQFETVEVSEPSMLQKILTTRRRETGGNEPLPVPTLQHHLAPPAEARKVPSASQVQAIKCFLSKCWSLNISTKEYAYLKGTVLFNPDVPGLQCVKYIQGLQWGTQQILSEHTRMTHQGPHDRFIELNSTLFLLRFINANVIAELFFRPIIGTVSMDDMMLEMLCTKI
hcDAF-12 act = activates DAF-12 receptor from parasite H. contortus; HEK293 hcDAF-12 lit1-tk-luc reporter, luminescence; 0% DMSO, 100% Δ7-dafachronic acid; 1.4% of 370,000 active; AID 652067; activation, % at 6.8 µM;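 active = activation above the mean of all tested compounds plus 3 SD, cut at about 5.5% in these data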
DAX1 inh-2 = blocks DAX1 repression of SF-1 activated StAR promoter; HEK293T StAR-luciferase reporter, SF-1/DAX-1 repression relief; inhibition, % at 6.8 µM; 1.1% of 370,000 active;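 active = inhibition above the mean over all tested compounds plus 3 SD, cut at about 3.6% in these data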;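 also: higher inhibition means more luminescence from relief of DAX-1 repression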
hgDAF12 agonist = activates the H. glycines DAF-12 receptor ligand-binding domain | HEK293 GAL4-hgDAF12 UAS-luciferase reporter, agonist luminescence; normalized to butyrate control | activation, % at 6.8 µM | 1.8% of 370,000 active | AID 687014;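 active = activation above a cutoff set at the mean of all screened compounds plus 3 SD, cut at about 10% in these data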
ssDAF-12 act = activators of S. stercoralis DAF-12 nuclear receptor | activation, % at 6.8 µM | HEK293 ssDAF-12/GRIP1 lit1-tk-luc reporter, luminescence; % of 3 µM dafachronic acid response | 1% of 370,000 active;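 active = activation above the mean over all tested compounds plus 3 SD, cut at about 0.9% in these data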
LXRb hcDAF ctr = counter-screen for hcDAF-12 agonists: agonists of human LXR-beta; shares compounds with hcDAF-12 act; 3,400 tested, under 10 active; HEK293 Gal4-LXR tk-luc reporter, luminescence, 24 h; normalized: DMSO 0%, positive control 100%; activation, % at 6.8 µM;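 active = mean percent activation of the reporter above a cutoff set as the average over tested compounds plus their standard deviation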
Target sequence (P55055 whole entry, looked up, the tested form may be a part): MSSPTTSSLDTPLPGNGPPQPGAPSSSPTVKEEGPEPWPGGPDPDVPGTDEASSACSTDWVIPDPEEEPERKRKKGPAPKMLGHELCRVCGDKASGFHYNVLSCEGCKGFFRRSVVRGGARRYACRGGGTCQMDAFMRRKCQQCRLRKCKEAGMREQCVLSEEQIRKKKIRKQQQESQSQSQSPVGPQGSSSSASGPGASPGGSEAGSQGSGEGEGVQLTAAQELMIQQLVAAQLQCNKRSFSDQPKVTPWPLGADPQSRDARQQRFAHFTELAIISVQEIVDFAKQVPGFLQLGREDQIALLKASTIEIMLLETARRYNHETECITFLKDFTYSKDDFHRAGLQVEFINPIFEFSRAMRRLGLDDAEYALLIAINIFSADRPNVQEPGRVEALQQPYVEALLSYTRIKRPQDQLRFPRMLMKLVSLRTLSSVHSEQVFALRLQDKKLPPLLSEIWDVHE
hcDAF12 conf = hcDAF-12 agonism, confirmation assay; shares compounds with hcDAF-12 act; HEK293 hcDAF-12 lit1-tk-luc reporter, luminescence; % of Δ7-dafachronic acid response; activation, % at 6.8 µM; 61% of 3,400 active;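 active = mean activation across triplicate tests above the threshold derived from the earlier primary screen, cut at about 5.5% in these data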
hgDAF12 ag = confirmation of H. glycines DAF-12 agonists | shares compounds with hgDAF12 agonist | HEK293 GAL4-hgDAF12 luciferase reporter, agonist mode; percent of butyrate response | activation, % at 6.8 µM | 80% of 3,300 active | AID 743050;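 active = mean activation over triplicate wells above the hit cutoff derived from the earlier primary screen, cut at about 11% in these data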
LXR ag 2 = counter-screen for DAF-12 agonists: agonists of human LXR-beta. activation, % at 6.8 µM. HEK293 Gal4-LXR luciferase reporter, 24 h. shares compounds with hgDAF12 agonist. 3,300 tested, under 10 active;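 active = mean activation of the triplicate above a set limit carried over from the primary screen, none filed active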
Of the large screens only hits and unclear results are named; the others gave an inactive call (follow-up assays come after a bar, where shown). Hits are enriched below; roughly 4.1% of the tested compounds scored in any of these assays.

O=C(N/N=C\c1ccc(COc2ccc([N+](=O)[O-])cc2)o1)c1ccc(Cl)cc1	none
COc1ccc(NC(=S)NCc2ccc(F)cc2)c(OC)c1	none
C/C(=N\Nc1ccc(C(=O)O)cc1)c1ccc(Cl)s1	hcDAF-12 act 8.2, hgDAF12 agonist 16, ssDAF-12 act 1.1 | LXRb hcDAF ctr inactive | hcDAF12 conf 11 | hgDAF12 ag 20 | LXR ag 2 inactive
CC(C)n1c2ccccc2c2cc([N+](=O)[O-])ccc21	none
Cc1ccc2nc(-c3ccccc3)c(Cc3cccc(F)c3)n2c1	hcDAF-12 act 8.7, hgDAF12 agonist 14 (no result: DAX1 inh-1) | LXRb hcDAF ctr inactive | hcDAF12 conf inactive | hgDAF12 ag inactive | LXR ag 2 inactive
O=C(Nc1ccccc1)c1cc2ccc3ccccc3c2s1	DAX1 inh-1 4.4, hcDAF-12 act 12.5, hgDAF12 agonist 15.2, ssDAF-12 act 2.8 | LXRb hcDAF ctr inactive | hcDAF12 conf 9.8 | hgDAF12 ag 16.1 | LXR ag 2 inactive
O=C(Nc1ccc2c(c1)OCO2)c1ccccc1	hcDAF-12 act 9.3, hgDAF12 agonist 16 | LXRb hcDAF ctr inactive | hcDAF12 conf inactive | hgDAF12 ag 18 | LXR ag 2 inactive
Oc1ccc(-c2cnc(-c3ccc(O)cc3)nc2)cc1	hcDAF-12 act 6.9, hgDAF12 agonist 17.2, ssDAF-12 act 1.2 | LXRb hcDAF ctr inactive | hcDAF12 conf 8.7 | hgDAF12 ag 17.5 | LXR ag 2 inactive
COC(=O)C1CN(Cc2ccccc2)CCS(=O)(=O)N1Cc1ccccc1F (stereo not given)	none (no result: DAX1 inh-1)
Oc1ccc(N=Nc2ccc3ccccc3c2)cc1	hcDAF-12 act 7.1, hgDAF12 agonist 15.8 | LXRb hcDAF ctr inactive | hcDAF12 conf inactive | hgDAF12 ag 19.9 | LXR ag 2 inactive
Cc1cc(C)c2nc(N)sc2c1	none
O=C(Nc1nccs1)c1ccc(-c2ccc(Cl)cc2)o1	DAX1 inh-1 4.6, hcDAF-12 act 6.6, DAX1 inh-2 4.3, hgDAF12 agonist 17, ssDAF-12 act 1.3 | LXRb hcDAF ctr inactive | hcDAF12 conf inactive | hgDAF12 ag 22 | LXR ag 2 inactive
O=C(CNC(=O)c1ccccc1F)c1ccccc1	hcDAF-12 act 7.0, hgDAF12 agonist 17, ssDAF-12 act 1.1 | LXRb hcDAF ctr inactive | hcDAF12 conf inactive | hgDAF12 ag 14 | LXR ag 2 inactive
COC(=O)c1cc(-c2cccc3c2sc2ccccc23)c(=O)n2c1CCC2	none (no result: DAX1 inh-1)
O=C(CSc1nnc(-c2cccnc2)n1C1CCCCC1)N1CCCC1	none (no result: DAX1 inh-1)
Cc1ccccc1NC(=O)O[C@H]1CC[C@@]23CCCN2C(=O)CCC[C@H]3[C@H]1C	none (no result: DAX1 inh-1, DAX1 inh-2)
CCOC(=O)c1c(C)nc2c3ccccc3ccn12	hcDAF-12 act 9.7, DAX1 inh-2 3.7, hgDAF12 agonist 19, ssDAF-12 act 2.7 | LXRb hcDAF ctr inactive | hcDAF12 conf 12 | hgDAF12 ag 17 | LXR ag 2 inactive
O=C1CC(c2ccccc2)Sc2nc3ccccc3n21 (stereo not given)	hcDAF-12 act 6.9, DAX1 inh-2 4.0, hgDAF12 agonist 19.1, ssDAF-12 act 1.1 | LXRb hcDAF ctr inactive | hcDAF12 conf 7.3 | hgDAF12 ag 11.8 | LXR ag 2 inactive
O=S1(=O)N[C@H](c2ccccc2)COc2cc(Br)ccc21	none (no result: DAX1 inh-1)
CC(COc1ccc(OC(F)(F)F)cc1)CN1CCC(C(O)(c2ccccc2)c2ccccc2)CC1 (stereo not given)	none (no result: DAX1 inh-1)
Nc1c(C(=O)N2CCOCC2)sc2nc3c(cc12)CCCC3	hcDAF-12 act 6.9, hgDAF12 agonist 13.9 | LXRb hcDAF ctr inactive | hcDAF12 conf 7.1 | hgDAF12 ag inactive | LXR ag 2 inactive
CN1C2=N[C@@H](c3ccc4ccccc4c3)CC(=O)N2/C(=C\c2ccccc2)[C@H]1c1ccccc1	none (no result: DAX1 inh-1, DAX1 inh-2)
CCCCCCCCN1C(=O)[C@@H](CC(=O)N2CCN(C(=O)c3ccco3)CC2)C[C@@]2(C(=O)OC)C1=C[C@H](C(C)C)O[C@@H]2C1CC1	none (no result: DAX1 inh-1)
Cc1cc(C)c(C#N)c(SCc2nc3ccccc3[nH]2)n1	DAX1 inh-1 4.8, hcDAF-12 act 18, hgDAF12 agonist 15, ssDAF-12 act 3.6 | LXRb hcDAF ctr inactive | hcDAF12 conf 11 | hgDAF12 ag 12 | LXR ag 2 inactive
NC(=O)N/N=C/c1cn(-c2ccccc2)nc1-c1cccs1	none
CC(=O)Nc1sc2c(c1-c1nc3ccccc3s1)CCCN(C(C)C)C2	hcDAF-12 act 42, hgDAF12 agonist 24, ssDAF-12 act 7.3 (no result: DAX1 inh-1, DAX1 inh-2) | LXRb hcDAF ctr inactive | hcDAF12 conf 21 | hgDAF12 ag inactive | LXR ag 2 inactive
CS(=O)(=O)c1ccc(S(=O)(=O)NCC2CCN(C(=O)C(=O)c3cc4ccccc4o3)CC2)cc1	none (no result: DAX1 inh-1)
Cc1ccc2oc(-c3ccccc3)c(C(=O)O)c(=O)c2c1	hcDAF-12 act 6.7, hgDAF12 agonist 18 | LXRb hcDAF ctr inactive | hcDAF12 conf 6.1 | hgDAF12 ag 18 | LXR ag 2 inactive
CCOc1ncccc1C(=O)OCC(=O)Nc1ccc(-c2nc3ccc(C)cc3s2)cc1	hcDAF-12 act 7.5, DAX1 inh-2 4.4, hgDAF12 agonist 17.9, ssDAF-12 act 1.0 | LXRb hcDAF ctr inactive | hcDAF12 conf 5.7 | hgDAF12 ag 17.7 | LXR ag 2 inactive
CC(=NC1CCCCC1)C1=C(O)c2ccccc2C1=O	hcDAF-12 act 8.1, DAX1 inh-2 4.2, hgDAF12 agonist 16 | LXRb hcDAF ctr inactive | hcDAF12 conf 5.8 | hgDAF12 ag 15 | LXR ag 2 inactive
CCS(=O)(=O)N1Cc2ccccc2CC1C(=O)Nc1ccc(OC)c(OC)c1 (stereo not given)	none
O=C(/C=C/Nc1ccccc1)c1ccc(Cl)cc1Cl	hcDAF-12 act 8.0, hgDAF12 agonist 15, ssDAF-12 act 1.1 | LXRb hcDAF ctr inactive | hcDAF12 conf inactive | hgDAF12 ag 26 | LXR ag 2 inactive
Cc1cc2nc(-c3ccc(SCC(=O)Nc4ccc5c(c4)OCCO5)nc3)[nH]c2cc1C	hcDAF-12 act 7.3, hgDAF12 agonist 15.2 | LXRb hcDAF ctr inactive | hcDAF12 conf inactive | hgDAF12 ag 14.8 | LXR ag 2 inactive
Cc1cccnc1Nc1nc(-c2ccccn2)cs1	none
CCCCN1CCN(C(=O)c2cn(C(C)c3ccccc3)nn2)CC1 (stereo not given)	none (no result: DAX1 inh-1)
CC12CCC3c4ccc(OCCCO)c([N+](=O)[O-])c4CCC3C1CCC2=O (stereo not given)	none (no result: DAX1 inh-1)
Cc1c(C(=O)Nc2ccc3c(c2)OCO3)oc2ccccc12	hcDAF-12 act 16, hgDAF12 agonist 18, ssDAF-12 act 2.8 | LXRb hcDAF ctr inactive | hcDAF12 conf 16 | hgDAF12 ag 21 | LXR ag 2 inactive
